Eight molecules from PubChem BioAssay (Tox21) can be followed below.

Values without a mark were called inactive. Inconclusive results are not listed. Calls of active or inactive are those of the source. Unless noted, calls follow the shape of the full dose curve.

The nature of assay [1]: Nuclear factor erythroid 2-related factor 2/antioxidant responsive element (Nrf2/ARE) small molecule agonists: qHTS cell viability counter screen in human keratinocytes (AID 1919968; active = well fitted curve in the direction sought with a large enough effect in the repeat runs; an effect the other way counts as inactive or inconclusive; also: nearly all actives have a fitted effect of over 55% in size; also: potency is read from the fitted curve at half-maximal effect). The procedure, abridged:
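After a 5 h attachment period, ARE-reporter keratinocytes were dosed with compounds in DMSO and then cultured 23 h at 37 C. Cell viability came from CellTiter-Fluor signal read after a further 1 h.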
(In qHTS, concentration-response curves come from the screen itself.)

The target in assay [2] is Gonadotropin-releasing hormone receptor (Homo sapiens) (UniProt P30968). The experiment in a line: Human gonadotropin-releasing hormone receptor (GnRHR) small molecule agonists, calcium flux assay in GnRHR-HEK293 cells (AID 1920063). Also: nearly all actives have a fitted effect of over 35% in size. In outline:
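We seeded human GnRHR-expressing HEK293 cells for 18 hours, loaded them with calcium dye for an hour at 37 C, added test compounds, and recorded fluorescence intensity kinetically for three minutes.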
(In general: Calcium flux is commonly read through the fluorescence of an indicator in the cells.)

In assay [3] the target is KiSS-1 receptor (Homo sapiens) (UniProt Q969F8). The experiment in a line: Human kisspeptin (KISS1R) small molecule agonists, calcium flux assay in KISS1R-HEK293 cells (AID 1920064; active = well fitted curve in the direction sought with a large enough effect in the repeat runs; an effect the other way counts as inactive or inconclusive). The procedure, abridged: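 Kinetic calcium assay, 1 s sampling over 3 min at Ex/Em 480/540, in HEK293 cells engineered with human KISS1R; compounds delivered in DMSO after 1 h dye loading.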
Chain of KiSS-1 receptor (Homo sapiens) (Q969F8 whole entry, looked up): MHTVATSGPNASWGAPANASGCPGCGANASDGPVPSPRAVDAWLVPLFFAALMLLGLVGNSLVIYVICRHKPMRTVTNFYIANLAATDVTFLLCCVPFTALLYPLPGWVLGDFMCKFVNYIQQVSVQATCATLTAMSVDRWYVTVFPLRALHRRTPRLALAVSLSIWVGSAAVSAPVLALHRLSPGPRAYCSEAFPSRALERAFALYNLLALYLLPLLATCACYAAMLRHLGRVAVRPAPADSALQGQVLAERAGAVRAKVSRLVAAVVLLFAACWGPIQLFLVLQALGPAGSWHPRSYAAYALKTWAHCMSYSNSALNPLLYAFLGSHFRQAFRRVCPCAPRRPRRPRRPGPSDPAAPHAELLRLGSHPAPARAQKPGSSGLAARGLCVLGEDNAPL

Assay [4] in a line: G protein-coupled receptor (GPCR) small molecule agonists, calcium flux assay: HEK293 wild type cell line counter screen (AID 1920065). The procedure, abridged:
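Calcium-sensitive dye, loaded 1 h at 37 C into cells cultured 18 h, reports compound-evoked calcium release as fluorescence (Ex/Em 480/540), measured over 3 min. Agonist mode; 15-point titrations, triplicate.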

Assay [5] can be described thus: p53 small molecule agonists, cell-based qHTS assay with human liver microsomes (AID 1963577). The procedure, abridged:
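Cells carrying a p53-responsive bla reporter were rested 5 h (37 C, 5% CO2) before compound transfer. Human liver microsomes plus NADPH, 0.5 mg/mL final apiece, supplied metabolism during the 16 h 37 C exposure.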

Assay [6] in a line: p53 small molecule agonists, cell-based qHTS assay with rat liver microsomes (AID 1963578). In outline: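 Fluorescence from a beta-lactamase reporter under a p53 response element was measured after cells had been incubated 16 h at 37 C with test compound and rat liver microsomes plus NADPH (0.5 mg/mL final each).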
The nature of assay [7]: p53 small molecule agonists, cell-based qHTS assay with rat liver microsomes: qHTS cell viability counter screen (AID 1963580). Also: nearly all actives have a fitted effect of over 45% in size. The procedure, abridged: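 p53RE-bla HCT-116 cells were exposed 16 h at 37 C to compounds with rat liver microsomes (0.5 mg/mL) and NADPH (0.5 mg/mL). Viability was measured in the same wells as ATP content by CellTiter-Glo luminescence.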
Assay [8] can be described thus: p53 small molecule agonists, cell-based qHTS assay: qHTS cell viability counter screen (AID 1963581). Also: nearly all actives have a fitted effect of over 45% in size. In outline:
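Following 5 h attachment, HCT-116 p53RE-bla cells took up compound for 16 h at 37 C; the reporter was read with B/G FRET substrate (2 h RT), and viability then via CellTiter-Glo ATP luminescence.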

Assay [9] is described as follows: p53 small molecule agonists, cell-based qHTS assay (AID 1963582; active = well fitted activation curve with a large enough effect in the signal ratio in the repeat runs, not every such curve was filed as active; the % refers to the signal ratio). The procedure, abridged: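 In this cell-based concentration-response screen, a p53 response element drives beta-lactamase; cells received DMSO-borne compounds after 5 h culture and were incubated a further 16 h before FRET substrate development.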
Assay [10] addresses 5-hydroxytryptamine receptor 2A (Homo sapiens) (UniProt P28223). The experiment in a line: 5-hydroxytryptamine receptor 2A (HTR2A) small molecule antagonists, cell-based qHTS assay (AID 1963586). Also: nearly all actives have a fitted effect of over 45% in size. In outline:
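Antagonist-mode intracellular calcium assay: DOI (4 nM) added after 5 min compound pre-incubation at room temperature to dye-loaded HTR2A-CHO cells. Fluorescence followed for 3 min, sampled every second.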

Assay [11] shares this target. Nature of the assay: 5-hydroxytryptamine receptor 2A (HTR2A) small molecule agonists, cell-based qHTS assay (AID 1963587). Also: nearly all actives have a fitted effect of over 30% in size. The procedure, abridged: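 CHO cells stably expressing human HTR2A, plated 18 h, loaded with calcium dye 1 h at 37 C. Agonist mode: compounds added and intracellular calcium fluorescence recorded kinetically for 2 min at 1 sec intervals.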
In assay [12] the target is Muscarinic acetylcholine receptor M1 (Homo sapiens) (UniProt P11229). Nature of the assay: Cholinergic receptor muscarinic 1 (CHRM1) small molecule antagonists, cell-based qHTS assay (AID 1963588). Also: nearly all actives have a fitted effect of over 40% in size. The procedure, abridged:
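CHRM1-CHO calcium-flux assay, antagonist mode. Cells were seeded 18 h, dye-loaded 1 h at 37 C and given compound for 5 min at RT, then acetylcholine was added at 50nM. FDSS fluorescence was read 3 min; 15 concentrations, three runs.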

For assay [13] the target is unchanged. Nature of the assay: Cholinergic receptor muscarinic 1 (CHRM1) small molecule agonists, cell-based qHTS assay (AID 1963589). Also: nearly all actives have a fitted effect of over 35% in size. In outline: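 Measures agonist-induced intracellular calcium rise. Stable human CHRM1 CHO line, 1 h dye load at 37 C, compounds from DMSO, kinetic fluorescence read.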
Assay [14] can be described thus: cAMP Responsive Elements (CRE) small molecule antagonists, cell-based qHTS assay (AID 1963591; active = well fitted inhibition curve with a large enough effect in the signal ratio in the repeat runs, not every such curve was filed as active; the % refers to the signal ratio). The procedure, abridged: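 HEK293T cells carrying a CRE-driven beta-lactamase reporter receive compound and NKH477 (0.25 uM final) for 3 h. Fluorescence from LiveBLAzer B/G FRET substrate is read after 2 h at room temperature.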
Assay [15] has as its target Beta-2 adrenergic receptor (Homo sapiens) (UniProt P07550). Nature of the assay: Adrenergic beta2 receptor (ADRB2) small molecule antagonists, cell-based qHTS assay (AID 1963592). Also: series mostly up to about 92 µM; nearly all actives have a fitted effect of over 50% in size. In outline: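 Cells (CHO, stable ADRB2 overexpression) incubated 18-20hr at 37C; compounds added from DMSO; agonist mix (1nM isoproterenol, 100uM IBMX, 25uM Ro-20-1724) added; 0.5hr RT; d2-cAMP and anti-cAMP-cryptate added; 1hr RT; 665/615 nm read.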

Assay [16] has as its target D(2) dopamine receptor (Homo sapiens) (UniProt P14416). Nature of the assay: Dopamine D2 receptor (DRD2) small molecule agonists, cell-based qHTS assay (AID 1963594). Also: nearly all actives have a fitted effect of over 35% in size. The procedure, abridged: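 HEK293 cells stably expressing human DRD2, pre-treated with PDE inhibitor Ro20-1724 (0.1 mM final) and compound 10 min at room temperature, then stimulated with NKH477 (200nM […]) for 30 min. cAMP read by HTRF (665/620 nm).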

Assay [17] has the same target. Nature of the assay: Dopamine D2 receptor (DRD2) small molecule antagonists, cell-based qHTS assay (AID 1963595; active = well fitted inhibition curve with a large enough effect in the signal ratio in the repeat runs, with a control signal flat; the % refers to the signal ratio). In outline:
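Stable D2 receptor HEK293 line, 24 h after seeding. Compound preincubated 10 min, then quinpirole (12 nM) with forskolin analogue NKH477 (200 nM), 30 min, room temperature. Detection by time-resolved FRET of cAMP.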

The nature of assay [18]: cAMP Responsive Elements (CRE) small molecule agonists, cell-based qHTS assay (AID 1963590). In outline:
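A CRE-responsive beta-lactamase reporter in HEK 293T cells was used. Treatment ran 3 h at 37 C; detection used LiveBLAzer B/G FRET substrate for 2 h at room temperature.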

Assay [19] addresses Beta-2 adrenergic receptor (Homo sapiens) (UniProt P07550). The experiment in a line: Adrenergic beta2 receptor (ADRB2) small molecule agonists, cell-based qHTS assay (AID 1963593).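 Also: CHO cells stably overexpressing human ADRB2.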 In outline:
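CHO cells stably over-expressing ADRB2 were plated overnight at 37C, then dosed with compounds plus a stimulation mix containing 100uM IBMX and 25uM Ro-20-1724 for 0.5hr at room temperature. cAMP was measured by HTRF competition, 1hr.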

Chain of Gonadotropin-releasing hormone receptor (Homo sapiens) (P30968 whole entry, looked up): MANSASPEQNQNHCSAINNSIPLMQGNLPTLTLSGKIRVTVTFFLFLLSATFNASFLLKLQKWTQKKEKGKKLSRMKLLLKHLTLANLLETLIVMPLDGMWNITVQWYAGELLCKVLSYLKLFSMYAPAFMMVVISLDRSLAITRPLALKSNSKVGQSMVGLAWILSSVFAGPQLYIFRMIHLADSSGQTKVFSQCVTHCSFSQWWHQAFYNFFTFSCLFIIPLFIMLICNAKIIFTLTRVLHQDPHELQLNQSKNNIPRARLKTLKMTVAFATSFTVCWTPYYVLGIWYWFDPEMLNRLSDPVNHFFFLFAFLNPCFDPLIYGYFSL
Chain of 5-hydroxytryptamine receptor 2A (Homo sapiens) (P28223 whole entry, looked up): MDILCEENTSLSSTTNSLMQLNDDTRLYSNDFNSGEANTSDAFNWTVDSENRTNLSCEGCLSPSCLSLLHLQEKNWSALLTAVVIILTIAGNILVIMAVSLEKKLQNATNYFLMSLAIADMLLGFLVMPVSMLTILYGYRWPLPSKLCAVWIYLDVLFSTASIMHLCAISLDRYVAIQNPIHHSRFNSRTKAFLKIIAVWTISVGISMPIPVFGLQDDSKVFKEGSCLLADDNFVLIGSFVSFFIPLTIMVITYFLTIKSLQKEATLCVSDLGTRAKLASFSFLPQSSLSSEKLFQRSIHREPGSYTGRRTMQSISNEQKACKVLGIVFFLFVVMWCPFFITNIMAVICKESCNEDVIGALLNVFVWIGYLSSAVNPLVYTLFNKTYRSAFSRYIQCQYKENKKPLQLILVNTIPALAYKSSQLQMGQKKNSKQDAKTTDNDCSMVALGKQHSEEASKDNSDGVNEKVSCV
Chain of Muscarinic acetylcholine receptor M1 (Homo sapiens) (P11229 whole entry, looked up): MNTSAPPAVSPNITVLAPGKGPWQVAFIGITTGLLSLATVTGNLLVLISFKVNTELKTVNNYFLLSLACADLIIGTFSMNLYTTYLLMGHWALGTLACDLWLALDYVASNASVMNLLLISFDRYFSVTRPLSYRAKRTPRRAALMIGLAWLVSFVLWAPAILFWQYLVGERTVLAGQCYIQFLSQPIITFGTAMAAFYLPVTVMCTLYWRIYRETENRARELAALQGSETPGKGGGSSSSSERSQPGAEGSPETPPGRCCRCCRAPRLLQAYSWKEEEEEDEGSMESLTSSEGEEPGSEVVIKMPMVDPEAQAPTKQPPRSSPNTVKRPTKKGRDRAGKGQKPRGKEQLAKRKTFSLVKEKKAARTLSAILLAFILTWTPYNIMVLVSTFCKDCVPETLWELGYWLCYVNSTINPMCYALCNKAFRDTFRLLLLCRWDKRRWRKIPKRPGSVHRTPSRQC
Chain of Beta-2 adrenergic receptor (Homo sapiens) (P07550 whole entry, looked up): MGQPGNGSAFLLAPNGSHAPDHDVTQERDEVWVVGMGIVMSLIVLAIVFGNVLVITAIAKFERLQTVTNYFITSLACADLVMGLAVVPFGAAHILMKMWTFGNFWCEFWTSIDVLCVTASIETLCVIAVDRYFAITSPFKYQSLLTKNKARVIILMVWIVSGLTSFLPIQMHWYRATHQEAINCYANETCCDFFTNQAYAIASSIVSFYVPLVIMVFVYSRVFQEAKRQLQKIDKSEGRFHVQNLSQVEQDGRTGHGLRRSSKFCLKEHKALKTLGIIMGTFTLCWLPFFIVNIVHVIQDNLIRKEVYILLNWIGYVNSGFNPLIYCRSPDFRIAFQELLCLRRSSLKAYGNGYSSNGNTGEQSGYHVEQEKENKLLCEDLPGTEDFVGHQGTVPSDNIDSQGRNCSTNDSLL
Chain of D(2) dopamine receptor (Homo sapiens) (P14416 whole entry, looked up): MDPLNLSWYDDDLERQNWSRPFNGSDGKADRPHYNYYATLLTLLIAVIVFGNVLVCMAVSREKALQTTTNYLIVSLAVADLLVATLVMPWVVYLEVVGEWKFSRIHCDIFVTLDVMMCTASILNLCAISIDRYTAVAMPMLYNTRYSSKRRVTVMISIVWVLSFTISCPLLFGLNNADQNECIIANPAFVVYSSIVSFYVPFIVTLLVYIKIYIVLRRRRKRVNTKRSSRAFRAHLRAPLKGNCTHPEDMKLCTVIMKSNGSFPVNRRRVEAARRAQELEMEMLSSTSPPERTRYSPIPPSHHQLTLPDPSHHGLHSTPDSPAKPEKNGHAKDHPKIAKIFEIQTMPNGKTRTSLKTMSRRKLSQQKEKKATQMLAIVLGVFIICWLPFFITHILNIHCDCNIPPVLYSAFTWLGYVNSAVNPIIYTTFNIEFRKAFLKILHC

Take `CC(=O)Nc1ccc(/C=N/NC(N)=S)cc1`: the Potency result in [1], in assay [2], in assay [3], in [4], in assay [5] and in assay [6] was “inactive” throughout. Also, the Potency entry in assay [7], in assay [8], in [9], in [10], in [11] and in assay [12] was “inactive” throughout. Besides, the Potency entry in assay [13], in [14], in assay [15], in [16] and in [17] was “inactive” throughout.
Regarding `CCCCCCCCCC(C)C=O` (stereo unspecified), the Potency result in assay [1], in [2], in assay [3], in [4], in assay [5] and in assay [6] was “inactive” in each case. Also, the Potency result in [7], in assay [8], in assay [10], in assay [11], in assay [12] and in [13] was “inactive” in each case. Further, the Potency result in assay [14] is “inactive”.
Consider `Cc1ccc2ccc(Cl)cc2n1`, for which the Potency entry in [1], in assay [2], in [3], in assay [4], in [5] and in [6] was “inactive” in each case. Also, the Potency result in [7], in assay [8], in assay [9], in [10], in assay [11] and in [12] was “inactive” throughout. The Potency result in assay [18], in [14], in assay [15], in assay [16] and in assay [17] was “inactive” each time.
In the case of `Brc1cc2ccccc2c2ccccc12`, the Potency in [1] was 30.9 µM (active). Besides, the Potency result in [2], in [3], in assay [4], in assay [5], in assay [6] and in assay [7] was “inactive” each time. Further, the Potency entry in [8], in [10], in assay [11], in assay [13], in assay [18] and in assay [16] was “inactive” in each case. The Potency entry in assay [17] was “inactive”.
Regarding `Nc1ccc(C(=O)Nc2ccccc2N)cc1`, the Potency result in [1], in assay [2], in assay [3], in assay [4], in assay [5] and in assay [6] was “inactive” each time. The Potency entry in assay [7], in assay [8], in assay [9], in assay [10], in [11] and in [12] was “inactive” throughout. The Potency entry in assay [13], in [18], in assay [15] and in assay [17] was “inactive” in each case.
With `CC(C)COC(=O)/C=C/c1ccccc1`, the Potency entry in [1], in assay [2], in [3], in assay [4], in assay [5] and in assay [6] was “inactive” throughout. Also, the Potency result in [7], in assay [8], in assay [9], in assay [10], in assay [11] and in [12] was “inactive” throughout. Also, the Potency result in assay [13], in assay [18], in assay [15], in [16] and in assay [17] was “inactive” in each case.
Turning to `Oc1ccc(Cc2ccccc2)cc1`, the Potency entry in assay [1], in [2], in assay [3], in assay [4], in [5] and in assay [6] was “inactive” throughout. Also, the Potency result in assay [7], in assay [8], in assay [9], in assay [10], in assay [12] and in assay [15] was “inactive” throughout. The Potency entry in assay [19], in assay [16] and in assay [17] was “inactive” throughout.
For the molecule `CCc1oc2ccccc2c1C(=O)c1cc(I)c(O)c(I)c1`, the Potency in assay [1] was 5.96 µM (active). Besides, the Potency entry in [2], in [3], in assay [4], in [5], in [6] and in assay [7] was “inactive” each time. For the same molecule, the Potency entry in [8], in assay [11], in assay [12], in assay [13], in assay [18] and in assay [14] was “inactive” throughout. In addition, the Potency result in [15], in assay [19], in [16] and in assay [17] was “inactive” throughout.
